{
  "source": "PubChem BioAssay (Tox21)",
  "note": "Values joined by “and” are separate entries in the source; they are usually repeats but may differ in a detail not shown here. Equal values may be shown once. Records with an inconclusive call do not appear. Entries that show only a call come without a potency. The source holds several records for some structures; these can differ, active in one and inactive in another. Active and inactive are the calls of the source. Unless noted, the call rests on the fitted dose curve; in most records, active means well fitted cell-killing curve with a large enough effect in the repeat runs (not every such curve was filed as active); inconclusive means weak or mixed curves, or effect the other way; inactive means no such curve, though single readings can be large or run the other way. Potency means the concentration at half of the fitted maximal effect.",
  "data": [
    {"test": "qHTS assay to identify small molecule antagonists of the estrogen related receptor signaling pathway with the pleiotropic PPARgamma coactivator (PGC) from Tox21 10K library - cell viability counter screen (AID 1224840); further: nearly all actives have a fitted effect of over 40% in size", "conditions": "PGC/ERR reporter cells viability, CellTiter-Fluor, 17.5 h; series mostly up to 92.4 µM", "how_it_was_run": "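Following seeding of 2,000 PGC/ERR cells/well and 6 hours' incubation, test compounds were delivered in DMSO. The plates then sat 17.5 hours at 37 C before a fluorogenic live-cell protease reagent (CellTiter-Fluor) was read after 30 min.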", "values": [
      {"smiles": "O=S1(=O)CC=CC1", "Potency": "inactive"},
      {"smiles": "Nc1ccccc1[N+](=O)[O-]", "Potency": "inactive"},
      {"smiles": "CC(C)CC(=O)CC(C)C", "Potency": "inactive"},
      {"smiles": "CN(C)CCC(c1ccc(Cl)cc1)c1ccccn1", "note": "(stereo not given)", "Potency": "inactive"},
      {"smiles": "c1c[nH]cn1", "Potency": "inactive"},
      {"smiles": "OCCOCCN1CCN(C2=Nc3ccccc3Sc3ccccc32)CC1", "Potency": "inactive"},
      {"smiles": "CC(O)COCC(C)O", "note": "(stereo not given)", "Potency": "inactive"},
      {"smiles": "Cc1ccc2oc(=O)ccc2c1", "Potency": "inactive"},
      {"smiles": "CCCCC(CC)COC(=O)CS", "note": "(stereo not given)", "Potency": "inactive"},
      {"smiles": "O=C(O)c1ccc2c(c1)C(=O)OC2=O", "Potency": "inactive"},
      {"smiles": "COc1cc(Cc2cnc(N)nc2N)cc(OC)c1OC", "Potency": "inactive"},
      {"smiles": "COc1ccc(Nc2ccccc2)c(C)c1", "Potency": "inactive"},
      {"smiles": "CCN(CC)CCCC(C)Nc1ccnc2cc(Cl)ccc12", "note": "(stereo not given)", "viability change, negative = cytotoxic": "-1.36% [at 8.39 µM] (inactive) and -20.9% [at 19 µM] (inactive)"},
      {"smiles": "CCCCCCCCCC", "Potency": "inactive"},
      {"smiles": "CC(=O)CC(=O)Nc1ccccc1", "Potency": "inactive"},
      {"smiles": "Cc1cc(C)c(C)cc1C", "Potency": "inactive"},
      {"smiles": "CCCCCCCCCCCCCCO", "Potency": "inactive"},
      {"smiles": "C=C(C)C(=O)O[C@H]1C[C@@H]2CC[C@@]1(C)C2(C)C", "Potency": "13.6 µM (active) and inactive"},
      {"smiles": "Cc1ccc(S(N)(=O)=O)cc1", "Potency": "inactive"},
      {"smiles": "C=CCOC(=O)c1ccccc1C(=O)OCC=C", "Potency": "inactive"},
      {"smiles": "C#C[C@]1(O)CC[C@H]2[C@@H]3CCC4=CC(=O)CC[C@@H]4[C@H]3CC[C@@]21C", "Potency": "inactive"},
      {"smiles": "OCc1cccnc1", "Potency": "inactive"},
      {"smiles": "O=C(O)[C@H](O)[C@@H](O)[C@H](O)[C@H](O)CO", "Potency": "inactive"},
      {"smiles": "O=S(=O)(O)c1ccc2ccccc2c1", "Potency": "inactive"},
      {"smiles": "CCCCC(CC)COC(=O)C(C#N)=C(c1ccccc1)c1ccccc1", "note": "(stereo not given)", "Potency": "inactive"}
    ]},
    {"test": "qHTS assay to identify small molecule antagonists of the estrogen related receptor signaling pathway with the pleiotropic PPARgamma coactivator (PGC) from Tox21 10K library (AID 1224841; call rule not given here; further: actives are mostly falling curves and most rising ones were filed inactive; nearly all actives have a fitted effect of over 50% in size)", "conditions": "PGC/ERR reporter cell line, ONE-Glo luciferase, 18 h; series mostly up to 92.4 µM", "how_it_was_run": "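qHTS antagonist format: PGC/ERR cells, 2k/well, compound in DMSO by pin transfer after 6 h attachment, 18 h treatment at 37 C, One-Glo luminescence read at 30 min.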", "values": [
      {"smiles": "O=P(OC(CCl)CCl)(OC(CCl)CCl)OC(CCl)CCl", "Potency": "54.2 µM (active) and 54.5 µM (active)"},
      {"smiles": "Nc1ccccc1[N+](=O)[O-]", "Potency": "inactive"},
      {"smiles": "CC(C)CC(=O)CC(C)C", "Potency": "inactive"},
      {"smiles": "CCc1cccc(C)c1N", "Potency": "inactive"},
      {"smiles": "CCCCC(CC)COC(=O)CS", "note": "(stereo not given)", "Potency": "inactive"},
      {"smiles": "CCCCCCCCCCCCCCCO", "Potency": "69.1 µM (active) and inactive"},
      {"smiles": "COc1ccc(Nc2ccccc2)c(C)c1", "Potency": "inactive"},
      {"smiles": "C[C@H]1C[C@@H]2[C@H]([C@@H](O)C[C@@]3(C)[C@H]2CC[C@]3(O)C(=O)CO)[C@@]2(C)C=CC(=O)C=C12", "Potency": "inactive"},
      {"smiles": "C=C(C)C(=O)O[C@H]1C[C@@H]2CC[C@@]1(C)C2(C)C", "Potency": "60.8 µM (active) and inactive"},
      {"smiles": "CCCCC(CC)COC(=O)C(C#N)=C(c1ccccc1)c1ccccc1", "note": "(stereo not given)", "Potency": "inactive"}
    ]}
  ]
}
